Compounds without any hit were thinned out: in the full panel of roughly 83,000, 20% have a hit.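 Note: values are percent growth. 100 is the growth of untreated cells, values between 100 and 0 indicate rising inhibition; between -100 and 0 indicates cell death.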 A number with no mark means an inactive call. Calls of active or inactive are those of the source. The calls were made as follows: active = growth percent below 10; inactive = the rest.
What follows are compounds tested on HL-60(TB) leukemia (assay: NCI-60 one-dose screen, 48 h (100 = growth as untreated, 0 = no growth, -100 = all killed)). Settings: 10 µM unless noted.

| SMILES | growth |
| --- | --- |
| CC(CN1CCN(C)CC1)CN1c2ccccc2Sc2ccc(C(F)(F)F)cc21 (centres undefined) | 40.4% |
| COc1ccc(-c2nc3ncccn3c2/C=C/C(=O)c2cc(OC)c(OC)c(OC)c2)cc1 | 1.2% (active) |
| Cn1ccnc1C(=O)/C=C/c1ccc(C(=O)Nc2c(F)c(F)c(F)c(F)c2F)cc1 | -22.4% (active) |
| CN(C)c1ncnc2c1cnn2C | 108% |
| COc1ccc(-c2cc3c(nn2)-c2ccccc2C3=O)cc1 | 57.4% |
| O=S(=O)(NCCCNc1cc(-c2cn(-c3ccccc3)nc2-c2ccccc2)ccn1)c1ccc(C(F)(F)F)cc1 | 39.1% |
| CC(=O)Oc1ccc(C)cc1C | 95% |
| Cc1nn(-c2cc(=O)[nH]c3ccccc23)c(N)c1C#N | 102% |
| CCCCN(CCCC)CCC(C)(O)c1cc2ccccc2c2ccccc12 (centres undefined) | 83.7% |

From PubChem BioAssay (NCI)
